# According to ChEMBL document CHEMBL3433997, “St. Jude Leishmania screening dataset” (2016):
# Molecular target: Solute carrier family 2, facilitated glucose transporter member 1 (Homo sapiens) (UniProt P11166)
# Test: ST_JUDE_LEISH: Cytotoxicity at 2uM final concentration against transgenic Leishmania Mexicana promastigotes LmGLUT1 that are glucose transport deficient and complemented with the human glucose transporter GLUT1. Activity is measured by DNA content using SYBR green in vitro
# Format: functional
# Sequence of Solute carrier family 2, facilitated glucose transporter member 1 (Homo sapiens) (P11166 whole entry): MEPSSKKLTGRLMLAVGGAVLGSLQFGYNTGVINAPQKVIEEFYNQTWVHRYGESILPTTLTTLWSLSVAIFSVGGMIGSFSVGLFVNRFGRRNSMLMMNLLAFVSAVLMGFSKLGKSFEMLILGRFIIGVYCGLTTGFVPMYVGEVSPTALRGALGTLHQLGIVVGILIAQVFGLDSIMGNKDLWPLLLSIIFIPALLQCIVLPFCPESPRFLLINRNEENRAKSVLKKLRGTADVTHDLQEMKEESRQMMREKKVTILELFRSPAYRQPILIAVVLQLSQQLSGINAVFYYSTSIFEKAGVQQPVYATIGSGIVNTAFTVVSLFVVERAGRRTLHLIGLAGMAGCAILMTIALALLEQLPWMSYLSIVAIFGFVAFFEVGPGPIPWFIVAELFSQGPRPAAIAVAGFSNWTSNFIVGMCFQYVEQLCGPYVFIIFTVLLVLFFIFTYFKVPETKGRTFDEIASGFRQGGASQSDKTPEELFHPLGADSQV
row,SMILES,inhibition
1,COc1ccccc1-n1ccnc1SCC(=O)Nc1cccc(C(F)(F)F)c1,3.36%
2,Cc1nc(Nc2ccc(F)cc2)nc(N2CCc3ccccc3[C@@H]2C)c1C,3.94%
3,CCN(CC)CCON=Cc1cc(C)c2[nH]c3ccc(OCc4ccccc4)cc3c2c1C,-1.13%
4,Cc1cc(N[C@@H](CC(C)C)C(=O)Nc2ccccc2)nc(NCc2ccccc2C)n1,8.7%
5,O=C(Nc1ccc(Cl)cc1)Nc1ccc(-c2csc(-c3nc4ccccc4[nH]3)c2)cc1,0.59%
6,C[C@@H](NC(=O)c1nn(-c2ccc(Cl)cc2)c(=O)c2ccccc12)C(C)(C)C,1.61%
7,O=C(NCC1CCCCC1)c1cc(=O)c2ccccc2o1,8.02%
8,O=C(NCCN1CCCc2ccccc21)C1CCN(c2nc(-c3ccc(Cl)cc3)no2)CC1,1.63%
9,O=C(c1cc(-c2ccccc2)n[nH]1)N1CCN(S(=O)(=O)c2ccc(Cl)s2)CC1,4.06%
10,O=C(/C=C/c1ccc(Cl)c(Cl)c1)NCCCCCN1CCC(NC(=O)Nc2cc(Cl)ccc2Cl)CC1,9.69%
11,COc1ccc2nccc([C@@H](O)CN3CCC(NCc4cc5ccccc5nc4O)CC3)c2c1,1.8%
12,CN(C)CCNC(=O)c1cc2c(-c3ccc(Cl)cc3)nn(C)c2s1,2.62%
13,COc1ccc2ncc(C)c(CCN3CCC(NCc4ccc5c(n4)NC(=O)CS5)CC3)c2c1,8.73%
14,Cc1ccc(N2C(N)=NC(N)=NC2c2ccccc2)cc1 (stereo unspecified),2.79%
15,O=C(NC1CC1c1ccccc1)N(CCCn1ccnc1)Cc1csc(-c2ccc(CNCc3ccccc3)cc2)n1 (stereo unspecified),1.52%
16,CCC1(C)CC(CCNCc2ccccc2O)(c2ccccc2OC)CCO1 (stereo unspecified),0.62%
